Data as given in PubChem BioAssay (EPA / NIEHS).
Records with an inconclusive call do not appear. Calls of active or inactive are those of the source. Rule for the calls, unless noted: active = hit-call score of the fitted dose curve at least 0.9, where 1 is the maximum; inactive = score below 0.9.

Key:
[1] = target: Paired box protein Pax-6 (Homo sapiens) (UniProt P26367); experiment: ATG_Pax6_CIS: Attagene CIS-FACTORIAL HepG2 Assay for human Paired Box 6 (PAX6) (AID 2282956); conditions: HepG2 CIS-FACTORIAL PAX6 reporter transcription, RNA readout; actives raise or lower the signal
Chain of Paired box protein Pax-6 (Homo sapiens) (P26367 whole entry, looked up): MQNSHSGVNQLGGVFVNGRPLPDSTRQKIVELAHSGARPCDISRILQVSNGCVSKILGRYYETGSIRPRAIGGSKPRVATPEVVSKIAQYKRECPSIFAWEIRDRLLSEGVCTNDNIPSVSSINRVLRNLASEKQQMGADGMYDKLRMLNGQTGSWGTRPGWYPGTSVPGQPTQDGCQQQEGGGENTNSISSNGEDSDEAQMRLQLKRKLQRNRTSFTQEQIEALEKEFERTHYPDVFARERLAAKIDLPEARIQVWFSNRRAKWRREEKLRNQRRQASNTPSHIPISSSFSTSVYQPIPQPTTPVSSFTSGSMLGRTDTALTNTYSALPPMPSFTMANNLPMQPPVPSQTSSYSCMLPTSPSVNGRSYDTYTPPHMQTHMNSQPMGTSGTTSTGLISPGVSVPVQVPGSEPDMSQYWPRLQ
Procedure, shortened: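 Fluorescent RT-PCR products separated by capillary electrophoresis report PAX6-linked promoter mRNA in HepG2 cells 24 h post-dose. Curves fitted bidirectionally, DMSO as negative control.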

[2] = ATG_PXRE_CIS: Attagene CIS-FACTORIAL HepG2 Assay for human Pregnane X Receptor Element (PXRE) (AID 2282957); conditions: HepG2 Attagene CIS-FACTORIAL PXRE reporter, mRNA; actives raise or lower the signal
Procedure, shortened: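 After a 24 h chemical incubation, total RNA from transfected HepG2 cells was reverse-transcribed and reporter cDNA amplified, FAM-labeled, HpaI-digested and sized by capillary electrophoresis. DMSO served as baseline for bidirectional curve fitting.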

[3] = ATG_PPRE_CIS: Attagene CIS-FACTORIAL HepG2 Assay for human Peroxisome Proliferator-activated Response Element (PPRE) (AID 2282958); conditions: HepG2 PPRE cis-element reporter, Attagene transcription factor profiling; actives raise or lower the signal
Procedure, shortened: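 PPRE activity in HepG2: transient cis-reporter transfection, 24 h compound incubation, reporter mRNA by RT-PCR and CE fluorescence; gain/loss fitted against DMSO.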

[4] = ATG_RORE_CIS: Attagene CIS-FACTORIAL HepG2 Assay for human RAR-related Orphan Receptor Element (RORE) (AID 2282959); conditions: HepG2 Attagene cis-factorial RORE reporter, mRNA; actives raise or lower the signal
Procedure, shortened: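 A 24-hour exposure of transfected HepG2 hepatoma cells precedes RNA isolation and reporter RT-PCR. Labeled products are digested with HpaI and resolved by capillary electrophoresis, with gain or loss of signal scored relative to DMSO.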

[5] = ATG_Sox_CIS: Attagene CIS-FACTORIAL HepG2 Assay for human SRY-box transcription factor (SOX) (AID 2282960); conditions: HepG2 Attagene cis-factorial SOX reporter, mRNA; actives raise or lower the signal
Procedure, shortened: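 HepG2, cis reporter units, 24 h exposure. Reporter mRNA: RT-PCR → FAM labelling → HpaI → CE fluorescence. Bidirectional fit vs DMSO.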

[6] = target: Transcription factor Sp1 (Homo sapiens) (UniProt P08047); experiment: ATG_Sp1_CIS: Attagene CIS-FACTORIAL HepG2 Assay for human Specificity Protein 1 (Sp1) (AID 2282961); conditions: HepG2 Sp1 cis-reporter transcription, actives raise or lower the signal
Chain of Transcription factor Sp1 (Homo sapiens) (P08047 whole entry, looked up, the tested form may be a part): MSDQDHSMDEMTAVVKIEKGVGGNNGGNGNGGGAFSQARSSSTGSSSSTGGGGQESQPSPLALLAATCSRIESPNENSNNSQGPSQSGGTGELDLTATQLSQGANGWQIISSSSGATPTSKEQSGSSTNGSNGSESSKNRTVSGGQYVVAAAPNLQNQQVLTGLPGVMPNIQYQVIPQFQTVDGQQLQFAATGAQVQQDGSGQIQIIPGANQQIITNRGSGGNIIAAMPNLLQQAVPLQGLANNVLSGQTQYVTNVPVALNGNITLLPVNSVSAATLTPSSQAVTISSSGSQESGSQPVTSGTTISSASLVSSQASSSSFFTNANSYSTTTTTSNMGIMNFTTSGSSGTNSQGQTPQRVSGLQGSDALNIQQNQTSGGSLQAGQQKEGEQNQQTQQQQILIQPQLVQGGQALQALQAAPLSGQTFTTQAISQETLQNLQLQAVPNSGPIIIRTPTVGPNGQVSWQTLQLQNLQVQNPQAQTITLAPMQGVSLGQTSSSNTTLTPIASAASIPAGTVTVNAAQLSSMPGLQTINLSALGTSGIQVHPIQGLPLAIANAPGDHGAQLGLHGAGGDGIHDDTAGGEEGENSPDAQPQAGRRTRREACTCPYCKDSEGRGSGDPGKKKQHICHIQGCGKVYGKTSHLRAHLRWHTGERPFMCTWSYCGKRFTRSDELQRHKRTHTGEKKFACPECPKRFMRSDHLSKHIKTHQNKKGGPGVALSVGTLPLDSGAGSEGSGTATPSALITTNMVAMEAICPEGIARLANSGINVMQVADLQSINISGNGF
Procedure, shortened: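 Liver-derived HepG2 cells, cis-element reporter library, 24 h treatment; RNA isolated, cDNA amplified with reporter-specific primers, FAM-labeled fragments sized on capillary analyzer. DMSO baseline, bidirectional curve fit.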

[7] = ATG_SREBP_CIS: Attagene CIS-FACTORIAL HepG2 Assay for human Sterol Regulatory Element Binding (SREBP) (AID 2282962); conditions: HepG2 Attagene cis-factorial SREBP reporter, mRNA; actives raise or lower the signal
Procedure, shortened: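 Endogenous factor activity is measured in HepG2 through multiplexed reporter units under cis-element control. Following a 24 h incubation, reporter transcripts are reverse-transcribed, PCR-amplified and sized by capillary electrophoresis; activity is fitted in both directions relative to DMSO.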

[8] = target: Signal transducer and activator of transcription 3 (Homo sapiens) (UniProt P40763); experiment: ATG_STAT3_CIS: Attagene CIS-FACTORIAL HepG2 Assay for human Signal Transducer and Activator of Transcription 3 (STAT3) (AID 2282963); conditions: HepG2, Attagene cis-factorial STAT3 reporter transcription; actives raise or lower the signal
Chain of Signal transducer and activator of transcription 3 (Homo sapiens) (P40763 whole entry, looked up, the tested form may be a part): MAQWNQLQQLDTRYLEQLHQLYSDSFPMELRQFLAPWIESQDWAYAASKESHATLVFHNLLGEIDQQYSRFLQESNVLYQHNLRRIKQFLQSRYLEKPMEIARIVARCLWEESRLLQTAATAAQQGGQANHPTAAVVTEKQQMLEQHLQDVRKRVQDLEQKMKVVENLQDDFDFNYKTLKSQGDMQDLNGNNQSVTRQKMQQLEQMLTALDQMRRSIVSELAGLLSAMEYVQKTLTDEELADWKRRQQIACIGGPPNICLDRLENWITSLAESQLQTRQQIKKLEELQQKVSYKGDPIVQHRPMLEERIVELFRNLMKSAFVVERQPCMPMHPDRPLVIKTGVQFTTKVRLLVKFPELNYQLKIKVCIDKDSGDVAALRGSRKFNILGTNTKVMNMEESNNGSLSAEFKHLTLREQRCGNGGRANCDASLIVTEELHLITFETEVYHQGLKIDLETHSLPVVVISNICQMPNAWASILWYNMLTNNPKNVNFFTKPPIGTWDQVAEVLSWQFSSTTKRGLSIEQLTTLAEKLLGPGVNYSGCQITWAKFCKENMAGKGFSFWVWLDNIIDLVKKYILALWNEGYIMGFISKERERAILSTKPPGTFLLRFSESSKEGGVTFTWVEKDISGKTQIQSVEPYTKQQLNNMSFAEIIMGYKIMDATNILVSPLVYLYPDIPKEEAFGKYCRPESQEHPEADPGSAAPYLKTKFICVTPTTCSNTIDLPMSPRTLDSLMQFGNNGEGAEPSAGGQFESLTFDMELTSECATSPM
Procedure, shortened: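 Fluorescence intensity of 6-FAM-labelled reporter fragments, separated by capillary electrophoresis after RT-PCR, gave the signal. Cells were HepG2 transfected with cis-element reporter units and treated 24 h; fitting was bidirectional relative to DMSO.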

[9] = ATG_TA_CIS: Attagene CIS-FACTORIAL HepG2 Assay for human TA Basal Promoter (AID 2282964); conditions: HepG2 Attagene CIS-factorial TA basal promoter reporter; actives raise or lower the signal
Procedure, shortened: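 Transfected HepG2, 24 h compound exposure; RNA → RT-PCR → FAM primer extension → HpaI cut → CE fluorescence. Gain/loss-of-signal fitted against DMSO negative control. Background-control readout.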

[10] = ATG_TCF_b_cat_CIS: Attagene CIS-FACTORIAL HepG2 Assay for human T-Cell-Factor with beta-catenin (TCF/b-cat) (AID 2282965); conditions: HepG2 TCF/beta-catenin cis-reporter transcription, actives raise or lower the signal
Procedure, shortened: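 HepG2, transient MRTU transfection, cis-element-driven reporters (endogenous TFs). 24 h compound exposure. Readout: reporter mRNA by RT-PCR + 6-FAM primer extension, HpaI digest, capillary electrophoresis. Gain/loss fit vs DMSO baseline.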

[11] = ATG_TAL_CIS: Attagene CIS-FACTORIAL HepG2 Assay for human TAL Basal Promoter (AID 2282966); conditions: HepG2 Attagene cis-factorial TAL promoter reporter; actives raise or lower the signal;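 note: background control endpoint measuring basal TAL promoter reporter mRNA not a specific factor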
Procedure, shortened: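 Basal-promoter background-control endpoint from a multiplexed HepG2 reporter panel. Cells were exposed 24 h, then reporter mRNA was read by RT-PCR/CE fluorescence and fitted in both directions relative to DMSO.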

[12] = ATG_TGFb_CIS: Attagene CIS-FACTORIAL HepG2 Assay for human Transforming Growth Factor (TGF) (AID 2282967); conditions: HepG2 Attagene CIS TGFb reporter, mRNA transcription; actives raise or lower the signal
Procedure, shortened: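 Readout: fluorescently labeled reporter cDNA fragments resolved by capillary electrophoresis after RT-PCR. Transfected HepG2 cells dosed for 24 h; endogenous TF activity at TGFB1-linked cis element; gain or loss fitted relative to DMSO.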

[13] = ATG_VDRE_CIS: Attagene CIS-FACTORIAL HepG2 Assay for human Vitamin D Receptor Element (VDRE) (AID 2282968); conditions: HepG2 VDRE cis-reporter transcription, actives raise or lower the signal
Procedure, shortened: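 Compounds were applied for 24 h to HepG2 cells transfected with promoter-regulated reporter units. Total RNA was reverse-transcribed, and reporter amplicons were fluorescently labelled and sized by capillary electrophoresis.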

[14] = target: Estrogen receptor (Homo sapiens) (UniProt P03372); experiment: ATG_ERa_TRANS: Attagene TRANS-FACTORIAL HepG2 Assay for human Estrogen Receptor alpha (ERa) (AID 2282970; active = hit-call score of the fitted dose curve at least 0.9, where 1 is the maximum); conditions: HepG2 Attagene TRANS ERa GAL4 reporter, mRNA
Chain of Estrogen receptor (Homo sapiens) (P03372 whole entry, looked up, the tested form may be a part): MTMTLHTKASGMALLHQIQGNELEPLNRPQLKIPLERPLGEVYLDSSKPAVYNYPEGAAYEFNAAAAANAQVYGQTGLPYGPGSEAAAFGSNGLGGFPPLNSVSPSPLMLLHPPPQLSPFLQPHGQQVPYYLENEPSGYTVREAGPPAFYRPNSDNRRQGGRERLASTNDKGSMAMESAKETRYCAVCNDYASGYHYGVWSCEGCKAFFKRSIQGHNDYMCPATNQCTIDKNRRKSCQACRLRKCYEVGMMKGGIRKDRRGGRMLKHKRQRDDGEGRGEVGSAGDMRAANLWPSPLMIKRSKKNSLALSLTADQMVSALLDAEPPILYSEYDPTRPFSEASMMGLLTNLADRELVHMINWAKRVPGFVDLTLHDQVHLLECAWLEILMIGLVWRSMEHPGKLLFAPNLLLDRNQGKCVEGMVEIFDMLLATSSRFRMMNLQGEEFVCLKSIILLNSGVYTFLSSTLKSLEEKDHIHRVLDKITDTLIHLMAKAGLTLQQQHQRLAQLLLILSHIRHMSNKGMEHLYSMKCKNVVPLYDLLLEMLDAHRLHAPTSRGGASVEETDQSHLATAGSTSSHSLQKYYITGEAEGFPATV
Procedure, shortened: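 Gal4-fusion ERa transactivation, measured as reporter transcript level in transiently transfected HepG2 cells. Exposure 24 h; RT-PCR plus capillary electrophoresis with fluorescence detection.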

[15] = target: X-box-binding protein 1 (Homo sapiens) (UniProt P17861); experiment: ATG_Xbp1_CIS: Attagene CIS-FACTORIAL HepG2 Assay for human X-box Binding Protein 1 (XBP1) (AID 2282972); conditions: HepG2 XBP1 cis-element reporter, Attagene multiplex; actives raise or lower the signal
Chain of X-box-binding protein 1 (Homo sapiens) (P17861 whole entry, looked up): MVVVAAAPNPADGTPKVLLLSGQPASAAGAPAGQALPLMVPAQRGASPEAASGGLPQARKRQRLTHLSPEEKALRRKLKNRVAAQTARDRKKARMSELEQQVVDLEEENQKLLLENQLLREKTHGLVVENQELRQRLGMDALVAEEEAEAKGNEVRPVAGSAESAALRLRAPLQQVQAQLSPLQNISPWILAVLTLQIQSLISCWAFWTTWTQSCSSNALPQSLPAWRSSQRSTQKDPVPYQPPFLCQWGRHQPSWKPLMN
Procedure, shortened: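 Multiplexed cis-reporter readout in transfected HepG2 liver cells. Exposure lasted 24 hours. Activity in either direction was fitted against DMSO as negative control and baseline.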

[16] = ATG_M_19_TRANS: Attagene TRANS-FACTORIAL HepG2 Assay for M19 Transcription Factor (Internal Marker) (AID 2282974; active = hit-call score of the fitted dose curve at least 0.9, where 1 is the maximum); conditions: HepG2 Attagene TRANS-FACTORIAL M19 internal marker reporter
Procedure, shortened: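 Transfected HepG2 (GAL4-UAS MRTUs), 24 h compound, TriZol RNA, DNase-treated RT, reporter PCR, FAM label, HpaI digest, CE fluorescence; gain vs DMSO.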

[17] = target: Estrogen-related receptor gamma (Homo sapiens) (UniProt P62508); experiment: ATG_ERRg_TRANS: Attagene TRANS-FACTORIAL HepG2 Assay for human Estrogen-Related Receptor gamma (ERRg) (AID 2282977; active = hit-call score of the fitted dose curve at least 0.9, where 1 is the maximum;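 note: hits increase reporter signal over DMSO so potencies reflect activators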); conditions: HepG2 Attagene TRANS reporter, ERRg transactivation
Chain of Estrogen-related receptor gamma (Homo sapiens) (P62508 whole entry, looked up, the tested form may be a part): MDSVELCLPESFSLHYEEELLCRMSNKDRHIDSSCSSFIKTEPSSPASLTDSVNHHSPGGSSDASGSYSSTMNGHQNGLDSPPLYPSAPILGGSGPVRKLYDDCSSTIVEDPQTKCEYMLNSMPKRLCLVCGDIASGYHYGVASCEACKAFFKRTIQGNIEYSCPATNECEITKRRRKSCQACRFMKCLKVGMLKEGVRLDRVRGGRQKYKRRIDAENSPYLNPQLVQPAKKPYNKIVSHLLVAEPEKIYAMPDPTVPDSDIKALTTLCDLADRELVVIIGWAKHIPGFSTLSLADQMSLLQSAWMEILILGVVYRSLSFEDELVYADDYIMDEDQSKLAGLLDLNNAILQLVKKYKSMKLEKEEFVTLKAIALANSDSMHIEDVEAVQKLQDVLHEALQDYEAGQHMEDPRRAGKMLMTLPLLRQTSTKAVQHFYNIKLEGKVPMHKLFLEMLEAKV
Procedure, shortened: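 Induction of reporter transcripts through a chimeric NR-Gal4 protein is quantified in transfected human HepG2 liver cells after 24 h chemical exposure, using RT-PCR with capillary electrophoresis detection and DMSO as baseline.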

[18] = ATG_GAL4_TRANS: Attagene TRANS-FACTORIAL HepG2 Assay for GAL4 (Internal Marker) (AID 2282976; active = hit-call score of the fitted dose curve at least 0.9, where 1 is the maximum); conditions: HepG2 Attagene TRANS GAL4 internal marker reporter
Procedure, shortened: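 Background-control readout: GAL4-UAS reporter transcript in transiently transfected HepG2 cells after 24 h compound exposure. Measured by RT-PCR, 6-FAM primer extension, HpaI digest and capillary electrophoresis; gain-of-signal fit versus DMSO.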

[19] = target: Nuclear receptor subfamily 1 group I member 3 (Homo sapiens) (UniProt Q14994); experiment: ATG_CAR_TRANS: Attagene TRANS-FACTORIAL HepG2 Assay for human Constitutive Androstane Receptor (CAR) (AID 2282969; active = hit-call score of the fitted dose curve at least 0.9, where 1 is the maximum;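 note: activators raise reporter mRNA above DMSO so AC50 marks induction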); conditions: HepG2 Attagene TRANS-FACTORIAL CAR reporter
Chain of Nuclear receptor subfamily 1 group I member 3 (Homo sapiens) (Q14994 whole entry, looked up, the tested form may be a part): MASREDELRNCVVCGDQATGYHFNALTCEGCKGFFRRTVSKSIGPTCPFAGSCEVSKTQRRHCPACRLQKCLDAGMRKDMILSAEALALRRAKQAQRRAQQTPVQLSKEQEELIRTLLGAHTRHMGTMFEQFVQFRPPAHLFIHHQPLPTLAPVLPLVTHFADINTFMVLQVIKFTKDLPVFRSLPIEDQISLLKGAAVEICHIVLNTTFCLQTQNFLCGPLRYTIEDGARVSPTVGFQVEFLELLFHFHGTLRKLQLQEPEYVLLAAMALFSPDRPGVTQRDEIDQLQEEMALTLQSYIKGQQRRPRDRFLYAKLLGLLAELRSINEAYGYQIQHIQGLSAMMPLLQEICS
Procedure, shortened: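 Transiently transfected HepG2, multiplex TRANS reporters (CAR-Gal4 chimera driving GAL4-UAS reporter). 24 h dosing. Readout: reporter transcript by RT-PCR + capillary electrophoresis, fluorescence intensity; positive direction vs DMSO.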

[20] = target: Steroid hormone receptor ERR1 (Homo sapiens) (UniProt P11474); experiment: ATG_ERRa_TRANS: Attagene TRANS-FACTORIAL HepG2 Assay for human Estrogen-Related Receptor alpha (ERRa) (AID 2282971; active = hit-call score of the fitted dose curve at least 0.9, where 1 is the maximum); conditions: HepG2 Attagene TRANS reporter, ERRa transactivation
Chain of Steroid hormone receptor ERR1 (Homo sapiens) (P11474 whole entry, looked up, the tested form may be a part): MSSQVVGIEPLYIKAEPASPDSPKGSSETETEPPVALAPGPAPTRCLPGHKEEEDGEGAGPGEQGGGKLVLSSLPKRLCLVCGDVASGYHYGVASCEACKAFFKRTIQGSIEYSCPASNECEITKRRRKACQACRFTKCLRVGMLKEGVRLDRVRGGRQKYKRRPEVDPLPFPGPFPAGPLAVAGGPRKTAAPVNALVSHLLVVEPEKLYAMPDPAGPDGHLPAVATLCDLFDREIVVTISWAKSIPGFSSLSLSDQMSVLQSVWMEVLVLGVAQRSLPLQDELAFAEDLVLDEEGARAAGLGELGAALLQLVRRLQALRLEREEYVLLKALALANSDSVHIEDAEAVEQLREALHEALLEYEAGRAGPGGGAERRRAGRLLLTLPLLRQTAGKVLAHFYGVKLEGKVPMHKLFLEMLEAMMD
Procedure, shortened: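 HepG2 cells transiently transfected with GAL4-UAS reporter units and chimeric NR-Gal4 constructs; after 24 hour compound incubation, reporter mRNA quantified by RT-PCR, fluorescent labelling and capillary electrophoresis, gain of signal versus DMSO.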

Measured: AC50

S=C(NC1CCCCC1)NC1CCCCC1
active: [2] 4.14 µM
not listed: [18] | [19] | [20]
inactive: all other assays above

O=C(O)c1ccccc1Nc1cccc(C(F)(F)F)c1
active: [2] 5.5 µM | [3] 33 µM | [4] 100 µM | [7] 26.5 µM | [9] 100 µM | [13] 44.5 µM | [15] 76.5 µM
not listed: [16] | [17] | [18] | [19] | [20]
inactive: all other assays above

O=C1c2ccccc2C(=O)C1c1nc2ccccc2c(Br)c1O
active: [2] 5.42 µM | [12] 100 µM | [13] 17.2 µM
not listed: [17] | [19] | [20]
inactive: all other assays above

CCCCC/C=C\CCC=O
active: [2] 27.8 µM
not listed: [16] | [17] | [18]
inactive: all other assays above
